Laboratory results taken from PubChem BioAssay AID1159580 (chemical genetic matrix, 2015).
Hit rate of the full screen: of about 5,500 compounds, about 2,000 (36%) were called active. About 18% were inconclusive and are not listed. No stated cut-off is given here; in the data, active means normalized growth mostly below about 0.91 (no sharp cut-off); inconclusive means no clear call, values can overlap the other calls; inactive means mostly above about 0.92. Some of the results follow.

Assay: chemical genetic growth profiling, strain panel (AID 1159580);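 further: tested at 20 µM; growth read once vehicle control cultures reached saturation at 30 °C; 1 = growth at the plate median or of vehicle wells; lower values mean less growth of the strain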
Settings: S. cerevisiae deletion strains, growth OD

Measured: normalized growth

CCCOc1ccccc1-c1nc2n[nH]nc2c(=O)[nH]1
inactive: locus YAL013W, strain DEP1, active compounds read low 0.99 | locus YAL021C, strain ccr4, active compounds read low 0.965 | locus YAL026C, strain drs2, active compounds read low 1.02 | locus YAL030W, strain snc1, active compounds read low 0.995 | locus YAL040C, strain CLN3, active compounds read low 1.05 | locus YBL061C, strain skt5, active compounds read low 1 | locus YBR009C, strain hhf1, active compounds read low 1.03 | locus YBR021W, strain FUR4, active compounds read low 0.996 | locus YBR023C, strain chs3, active compounds read low 1 | locus YBR171W, strain sec66, active compounds read low 1.01 | locus YBR229C, strain ROT2, active compounds read low 1 | locus YBR231C, strain swc5, active compounds read low 1.02 | locus YBR279W, strain paf1, active compounds read low 1.01 | locus YCL011C, strain gbp2, active compounds read low 1.01 | locus YCL016C, strain dcc1, active compounds read low 1.01 | locus YCL029C, strain bik1, active compounds read low 1.01 | locus YCL061C, strain MRC1 (second series), active compounds read low 0.993 | locus YCL061C, strain MRC1, active compounds read low 1 | locus YCL069W, strain vba3, active compounds read low 0.992 | locus YCR088W, strain abp1, active compounds read low 1 | locus YDL005C, strain med2, active compounds read low 1 | locus YDL035C, strain GPR1, active compounds read low 1.02 | locus YDL040C, strain nat1, active compounds read low 0.991 | locus YDL074C, strain BRE1, active compounds read low 1.01 | locus YDL101C, strain DUN1, active compounds read low 1.01 | locus YDL134C, strain PPH21, active compounds read low 1.01 | locus YDL185W, strain tfp1, active compounds read low 1.01 | locus YDL192W, strain arf1, active compounds read low 1.01 | locus YDR001C, strain nth1, active compounds read low 0.998 | locus YDR069C, strain doa4, active compounds read low 1.02 | locus YDR101C, strain arx1, active compounds read low 1 | locus YDR137W, strain rgp1, active compounds read low 1 | locus YDR159W, strain sac3, active compounds read low 1.03 | locus YDR162C, strain NBP2, active compounds read low 1.01 | locus YDR195W, strain ref2 1.04 | locus YDR297W, strain sur2, active compounds read low 1 | locus YDR318W, strain mcm21, active compounds read low 1.01 | locus YDR334W, strain swr1, active compounds read low 1.01 | locus YDR335W, strain msn5, active compounds read low 1 | locus YDR363W, strain ESC2, active compounds read low 0.985 | locus YDR388W, active compounds read low 1.02 | locus YDR392W, strain spt3, active compounds read low 0.956 | locus YDR502C, strain sam2, active compounds read low 1.01 | locus YEL003W, strain gim4, active compounds read low 1.01 | locus YEL037C, strain rad23, active compounds read low 0.998 | locus YEL061C, strain CIN8 (second series), active compounds read low 1 | locus YEL061C, strain CIN8, active compounds read low 1.01 | locus YER002W, strain NOP16, active compounds read low 1.01 | locus YER015W, strain faa2, active compounds read low 1.01 | locus YER016W, strain bim1, active compounds read low 1.01 | locus YER110C, active compounds read low 1.01 | locus YER111C, strain swi4, active compounds read low 1.01 | locus YER155C, strain BEM2 (second series), active compounds read low 1.05 | locus YER155C, strain BEM2, active compounds read low 1 | locus YER167W, strain BCK2, active compounds read low 1.01 | locus YFR010W, strain ubp6, active compounds read low 1.01 | locus YGL078C, strain dbp3, active compounds read low 1.01 | locus YGL086W, strain mad1, active compounds read low 1 | locus YGL167C, strain pmr1, active compounds read low 1.01 | locus YGL173C, strain kem1, active compounds read low 1.01 | locus YGL227W, strain vid30, active compounds read low 1.01 | locus YGL240W, strain doc1, active compounds read low 1.05 | locus YGL248W, strain PDE1, active compounds read low 0.981 | locus YGL253W, strain hxk2, active compounds read low 1.01 | locus YGR078C, strain PAC10, active compounds read low 1.01 | locus YGR135W, strain pre9, active compounds read low 1.01 | locus YGR229C, strain SMI1, active compounds read low 1.01 | locus YGR252W, strain gcn5, active compounds read low 1.03 | locus YHR013C, strain ard1, active compounds read low 0.978 | locus YHR027C, strain rpn1, active compounds read low 1 | locus YHR030C, strain SLT2, active compounds read low 1 | locus YHR079C, strain IRE1 (second series), active compounds read low 1.01 | locus YHR094C, strain hxt1, active compounds read low 1.02 | locus YHR129C, strain ARP1, active compounds read low 1 | locus YHR142W, strain chs7, active compounds read low 0.953 | locus YHR200W, strain rpn10, active compounds read low 1.01 | locus YIL066C, strain RNR3, active compounds read low 1 | locus YIL073C, strain SPO22, active compounds read low 1.08 | locus YIL125W, strain kgd1, active compounds read low 1 | locus YIR030C, strain dcg1, active compounds read low 1.01 | locus YJL092W, strain hpr5, active compounds read low 1 | locus YJL095W, strain BCK1 (second series), active compounds read low 1.01 | locus YJL095W, strain BCK1, active compounds read low 0.994 | locus YJL115W, strain asf1, active compounds read low 1 | locus YJL129C, strain trk1, active compounds read low 0.992 | locus YJL134W, strain LCB3, active compounds read low 1.01 | locus YJL154C, strain vps35, active compounds read low 0.999 | locus YJL164C, strain tpk1, active compounds read low 0.987 | locus YJL166W, strain qcr8, active compounds read low 1.01 | locus YJL168C, strain set2, active compounds read low 1.01
